Most compounds without a hit are left out; they make up all but 6.6% or so of the library.
Mtb FBA inh – Mtb FBA enzyme inhibitors, primary screen, biochemical, fluorescence, strain H37Rv. 2.3% of 360,000 active. purified M. tuberculosis FBA, fluorescence read-out. inhibition, % at 1 µM;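 also: 0% = vehicle and 100% = reference inhibitor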
BoNT-A LC inh2 – BoNT/A light chain protease inhibitors, primary screen, biochemical, flow cytometry, MLPCN library; Botulinum neurotoxin type A light chain protease (Clostridium botulinum A str. ATCC 3502); multiplex microsphere protease substrate cleavage; inhibition, % at 10 µM; 0.17% of 360,000 active; in the data active = inhibition above about 30%; inconclusive = no clear call, values can overlap the other calls; also: plate controls were buffer without enzyme for full effect and enzyme alone for no effect
Anthrax LF prot – Bacillus anthracis LF protease inhibitors, primary screen, biochemical, multiplex microsphere, MLPCN library. inhibition, % at 10 µM. Lethal factor (Bacillus anthracis), P15917. 0.12% of 360,000 active. multiplex microsphere protease cleavage assay; in the data active = inhibition above about 30%; inconclusive = no clear call, values can overlap the other calls; also: plate controls were buffer without enzyme for full effect and enzyme alone for no effect
Target sequence (P15917 whole entry, looked up): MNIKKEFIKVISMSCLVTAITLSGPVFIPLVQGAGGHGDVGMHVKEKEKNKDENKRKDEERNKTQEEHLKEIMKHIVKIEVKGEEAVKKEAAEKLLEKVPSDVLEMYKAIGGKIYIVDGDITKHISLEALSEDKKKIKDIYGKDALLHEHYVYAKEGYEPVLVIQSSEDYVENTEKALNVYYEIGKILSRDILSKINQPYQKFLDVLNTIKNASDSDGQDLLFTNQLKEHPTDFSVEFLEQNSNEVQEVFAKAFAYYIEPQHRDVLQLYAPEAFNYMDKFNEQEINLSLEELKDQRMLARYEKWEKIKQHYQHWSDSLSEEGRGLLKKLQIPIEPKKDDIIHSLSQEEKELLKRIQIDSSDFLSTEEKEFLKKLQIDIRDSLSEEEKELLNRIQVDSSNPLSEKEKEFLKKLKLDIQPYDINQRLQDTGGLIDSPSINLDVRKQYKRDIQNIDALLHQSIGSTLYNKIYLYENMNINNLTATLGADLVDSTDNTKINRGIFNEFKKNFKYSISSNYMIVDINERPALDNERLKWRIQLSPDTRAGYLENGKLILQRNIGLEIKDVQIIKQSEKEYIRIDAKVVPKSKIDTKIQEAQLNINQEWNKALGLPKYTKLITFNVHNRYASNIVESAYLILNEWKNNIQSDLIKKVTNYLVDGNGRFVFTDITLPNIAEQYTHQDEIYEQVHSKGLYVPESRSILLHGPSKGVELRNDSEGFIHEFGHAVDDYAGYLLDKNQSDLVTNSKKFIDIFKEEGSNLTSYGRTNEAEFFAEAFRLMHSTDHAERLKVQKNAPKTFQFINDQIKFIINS
BoNT-F LC inh – BoNT/F light chain protease inhibitors, primary screen, biochemical, flow cytometry, MLPCN library | Botulinum neurotoxin type F light chain protease (Clostridium botulinum) | Multiplex microsphere protease cleavage assay | inhibition, % at 10 µM | 0.22% of 360,000 active | AID 588497, 2011; in the data active = inhibition above about 35%, passing the limit was not always enough; inconclusive = no clear call, values can overlap the other calls; also: plate controls were buffer without enzyme for full effect and enzyme alone for no effect
GDH-TPI counter-1 – GDH-TPI coupling enzyme inhibitors, primary screen, artefact control for M. tuberculosis FBA inhibitor project, biochemical, absorbance, full deck; GDH-TPI coupled enzyme counterscreen, NADH absorbance; inhibition, % at 4.8 µM; 1.2% of 360,000 active; AID 588335, 2011; in the data active = inhibition above about 30%;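 also: 0% = DMSO wells and 100% = wells lacking the enzyme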
Bead autofluor – compound fluorescence in toxin protease inhibitor counterscreen; 3.1% of 360,000 active; compound autofluorescence counterscreen, microsphere flow cytometry; stronger effect = higher value; fluorescence intensity (no concentration beside the values); AID 624483; in the data active = fluorescence intensity above about 16000; inconclusive = no clear call, values can overlap the other calls
Mtb FBA confirm – M. tuberculosis aldolase blockers, biochemical, fluorescence, strain H37Rv, confirmation | shares compounds with Mtb FBA inh | purified M. tuberculosis FBA, fluorescence read-out | inhibition, % at 1 µM | 78% of 5,600 active;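 also: 0% = vehicle wells and 100% = reference inhibitor wells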
GDH-TPI counter-2 – GDH-TPI coupling enzyme inhibitors, artefact control for M. tuberculosis FBA inhibitor project, biochemical, fluorescence, high throughput; inhibition, % at 1 µM; shares compounds with Mtb FBA inh; AID 652141, 2013; GDH-TPI coupled enzyme counterscreen; 81% of 5,600 active; in the data active = inhibition above about 10%
* hit, by the source's call; ? = inconclusive; nt = not tested or not shown; + = active, no number. Rule as the data show it, unless noted: active = inhibition above about 27%; inactive = the rest.

SMILES	Mtb FBA inh	BoNT-A LC inh2	Anthrax LF prot	BoNT-F LC inh	GDH-TPI counter-1	Bead autofluor	Mtb FBA confirm	GDH-TPI counter-2
Cc1nc2scc(C)n2c(=O)c1S(=O)(=O)NCC1CCN(Cc2ccc(F)cc2)CC1	31.8*	2.0	1.4	-1.4	21.9	4722	121.5*	90.5*
O=C(CCN1C(=O)C2C3CC(C(Br)C3Br)C2C1=O)OCC(=O)c1cccc([N+](=O)[O-])c1 (centres undefined)	3.2	-1.6	-0.4	2.1	0.0	3761	nt	nt
C[C@]12c3[nH]c4cc(-c5ccco5)ccc4c3CCN1C(=O)[C@@H](CC(=O)NCc1ccco1)C[C@@H]2C(=O)N1CCOCC1	30.6*	-0.3	-0.3	1.7	7.3	3861	173.8*	148.0*
COc1ccc2nc(/C=N/NC(=O)[C@H](CCSC)NC(=O)OC(C)(C)C)ccc2c1	60.2*	-0.3	-0.4	-8.5	32.1*	2597	53.1*	56.0*
CC(=O)Nc1cnc(-c2ccccc2C(C)=O)cn1	0.4	-0.2	-2.1	-0.9	7.1	3453	nt	nt
O=c1[nH]c2cc3c(cc2cc1CN(Cc1ccc2c(c1)OCO2)Cc1nnnn1CC1CCCO1)OCO3 (centres undefined)	39.7*	-0.5	-0.4	-6.2	23.8	7739	46.6*	39.6*
O=C(O)c1ccccc1C(=O)Nn1cnnc1	1.1	-3.6	-8.6	-30.0	-2.0	3887	nt	nt
COc1ccc(-c2nc3ccc(Cl)cn3c2CC(C)(C)C)cc1OC	3.6	0.6	-10.7	-10.5	nt	6055	nt	nt
CC1CCN(C(=O)COC(=O)c2ccccc2NCCO)CC1	92.2*	-0.4	1.0	-2.8	14.3	2969	130.5*	111.5*
CN(Cc1ccccc1F)c1cc2c(c3c1ccn3C)C1CCC2C1 (centres undefined)	1.8	-0.5	-0.1	-1.9	nt	4518	nt	nt
COc1ccc(CCNC(=O)c2c(O)c3ccccc3[nH]c2=O)cc1	-2.6	-2.9	2.7	9.5	-15.4	3622	nt	nt
O=C(Nc1ccc2ccccc2c1)N1CCN(c2ncccc2C(F)(F)F)CC1	36.5*	1.0	1.6	-7.3	-2.5	4092	-9.2	-5.4
CCc1ccccc1Cn1c(=O)oc2cccnc21	40.4*	?	11.9	?	-7.3	3986	41.4*	37.0*
Cc1cc(O)c(C(C[N+](=O)[O-])c2ccc(Cl)cc2)c(=O)o1 (centres undefined)	101.5*	0.4	-0.2	11.7	9.3	4363	-0.6	-4.4
O=S(=O)(c1ccc(F)cc1)N1CN2CCN(C2)C1	30.1*	7.2	-11.0	?	14.0	2934	4.7	-1.3
CCCCNC(=O)COC(=O)c1cc2c(C)nn(-c3ccccc3)c2s1	29.0*	-1.0	-3.7	-15.7	13.6	3158	+	177.8*
Cc1c(NC(=O)COC(=O)C2=COCCO2)cccc1[N+](=O)[O-]	-1.5	0.7	-1.6	?	-1.4	5138	nt	nt
CC(=O)N1c2ccc(S(=O)(=O)N3CCCCC3)cc2CC1C(=O)Nc1ccc(F)cc1C (centres undefined)	1.2	?	?	?	-7.1	5793	nt	nt
COCCNC(=O)CN(C(=O)Cn1nnc2ccccc21)c1ccc(C)c(F)c1	-3.5	0.2	-4.2	24.2	3.6	3967	nt	nt
C=CCn1nc(C(=O)N2CCOCC2)cc1-c1sc(NC(=O)c2ccccc2)nc1C	-2.7	0.2	-3.8	-3.5	7.1	3412	nt	nt
CC(C)CCOCC(=O)Oc1ccccc1C(=O)O	33.5*	-1.4	-1.3	-0.2	-3.2	3434	-4.5	-4.1
C=C(C)C1CC=C(C)/C(=N/NC(=O)COc2ccccc2Cl)C1 (centres undefined)	3.7	-1.6	-2.0	-4.5	3.4	2943	nt	nt
O=c1cc(-c2ccncc2)oc2c1ccc1ccccc12	10.9	nt	nt	nt	6.6	nt	nt	nt
O=S(=O)(Nc1ccccc1Br)c1cccc2cccnc12	-0.2	-0.3	0.9	-0.4	3.6	3951	nt	nt
NNC(=O)c1c[nH]c2ccc(OCc3ccccc3)cc12	-0.8	3.6	15.7	?	13.2	4105	nt	nt
SMILES	Mtb FBA inh	BoNT-A LC inh2	Anthrax LF prot	BoNT-F LC inh	GDH-TPI counter-1	Bead autofluor	Mtb FBA confirm	GDH-TPI counter-2
CCOC(=O)N1CCN(S(=O)(=O)c2ccc(Cl)cc2)CC1	2.3	-2.2	4.4	-7.8	-2.6	3544	nt	nt
COC(=O)c1cc(NC(=O)CN(C)Cc2ccccc2)cc(C(=O)OC)c1	34.5*	-3.7	-3.0	-18.8	13.9	5285	26.3	22.1*
CCOc1ccc(CCNC(=O)Cc2ccc(NC3=NC4CS(=O)(=O)CC4S3)cc2)cc1OCC (centres undefined)	1.9	1.3	-0.7	4.5	1.6	5395	nt	nt
COC(=O)c1cc2c(ccn2-c2ccc(F)cc2)n1CC(=O)N1CCN(C(=O)c2ccco2)CC1	28.7*	1.4	-3.0	9.2	11.5	3163	+	197.0*
CC1(C(=O)Nc2ccc3c(c2)OCO3)CCN1C(=O)C1CCCCC1 (centres undefined)	-0.3	-0.4	-1.3	-1.3	-3.5	3745	nt	nt
CCN(C(=O)CSc1nnc(-c2ccc3c(c2)OCO3)o1)C1CCS(=O)(=O)C1 (centres undefined)	5.8	nt	nt	nt	5.7	nt	nt	nt
Cc1cccc(-c2nc3ccc(C(=O)N4CCC5(CC4)OCCO5)cc3nc2-c2cccc(C)c2)c1	42.5*	3.0	-1.5	13.5	16.2	4311	117.2*	78.6*
COc1ccc(N2C(=O)c3ccccc3NC2c2ccc(OC)c(CSc3ccccn3)c2)cc1 (centres undefined)	21.6	0.1	-1.4	-2.9	10.6	11231	nt	nt
COCCCNC(=O)C[C@H]1C[C@H](C(=O)N(C(C)C)C(C)C)[C@@]2(C)c3[nH]c4cc(-c5ccco5)ccc4c3CCN2C1=O	31.5*	-0.5	1.3	-8.4	11.5	2998	128.1*	104.4*
COc1ccccc1N1CCN(/N=C/c2cc(OC)c(OC)c(OC)c2)CC1	0.5	-2.7	-6.5	-7.5	1.5	9864	nt	nt
CCOC(=O)c1c(-c2ncc(C(F)(F)F)cc2Cl)noc1C	2.1	-1.1	0.5	4.7	0.6	3471	nt	nt
Nc1c(-c2cccs2)cnn1-c1nc(-c2ccc(F)cc2)cs1	-2.1	2.3	-2.4	1.0	12.6	15352	nt	nt
COc1cccc(CNC(=O)CCC2CCCN(C(=O)c3ccc(OC)c(F)c3)C2)c1 (centres undefined)	1.4	-0.4	-3.3	-5.9	2.6	4427	nt	nt
CC(C)NC(=S)N/N=C/c1c[nH]c2ccccc12	1.4	-0.8	-1.6	-6.2	23.1	2359	nt	nt
CSc1cccc(NC(=O)C2CCN(S(=O)(=O)c3ccc4c(c3)NC(=O)CO4)CC2)c1	0.3	0.1	-0.5	-2.7	0.0	4997	nt	nt
CN1CCC(Oc2ccccc2Sc2ccccc2)CC1	28.7*	2.4	-0.9	30.5	8.4	2045	166.8*	130.0*
CCOC(=O)Nc1ccc2c(COC(=O)c3ccccc3O)cc(=O)oc2c1	56.4*	-1.1	2.4	0.0	20.0	3627	37.8*	32.1*
CC1(C)Oc2ccc3ccc(=O)oc3c2/C(=C/O)C1=O	43.5*	-4.4	22.6	?	20.3	3292	153.5*	119.2*
